The results in this text go back to PubChem BioAssay AID1458 (National Center for Advancing Translational Sciences (NCATS), 2008).

About 5,900 (2.8%) of roughly 210,000 compounds were called active. Not shown: some 5% with an inconclusive outcome. Shown is part of a subset that was picked to be rich in actives. Values without a mark were called inactive. Calls follow the shape of the dose curve; as a rule, active = well fitted activation curve with a large enough effect; inconclusive = small, poorly fitted or top-dose-only effect; inactive = no such curve, though single readings can be large or run the other way.
Potency is read from the fitted curve at half-maximal effect.

The nature of the test: qHTS Assay for Enhancers of SMN2 Splice Variant Expression. Also: nearly all actives have a fitted effect of over 55% in size. As to activity change, positive = activation: % of control where 0% means no effect. The conditions noted are these: HEK293 SMN2-luciferase splicing reporter, luminescence, 30-36 h; series mostly up to 46.1 µM; activity change, positive = activation: at the top concentration. In a few lines: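 HEK293 cells carry an SMN2 minigene-luciferase reporter in which exon 7 inclusion puts luciferase in frame. Cells were seeded at 2000 cells/well, attached for 10-12 hours, then exposed to compounds for 30-36 hours at 37C before ONE-Glo luminescence.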
As for `COc1ccc(CCn2cc3c(c2-c2ccc(Br)cc2)c(=O)n(C)c(=O)n3C)cc1OC`, the “activity change, positive = activation” value was -0.506%.

As to `Cc1nc(NC(=O)C2CCCCC2)sc1C`, the Potency was 20 µM (active).

As to `NS(=O)(=O)c1ccc(Nc2nc(-c3ccccc3)cs2)cc1`, the “activity change, positive = activation” value was -10.2%.

Consider `COc1ccc2nc(NC(=O)[C@@H]3CCCN3C(=O)c3cccs3)sc2c1`, for which the “activity change, positive = activation” value is 2.5%.

As to `Fc1ccc(CSc2nnc(-c3cc4c(s3)-c3ccccc3CC4)o2)cc1`, the “activity change, positive = activation” value was -4.27%.

For `Cc1nonc1C(=O)N/N=C/c1ccc(O)cc1`, the activity change, positive = activation is 1.94% [at 1.84 µM].

`Cc1ccc(S(=O)(=O)N2CCc3cc(C(=O)Nc4ccc(Cl)cc4C)ccc32)cc1`: the “activity change, positive = activation” value is -7.76%.

On to `CC(C)(C)NC(=O)NC(=O)COC(=O)Cc1ccc(Cl)cc1Cl`, for which the “activity change, positive = activation” value was 9.02%.

With `O=C(c1cccs1)N1CCC(c2nc3ccccc3s2)CC1`, the “activity change, positive = activation” value was -20.4%.

Regarding `COCn1c(COc2ccccc2)nc2ccccc21`, the Potency is 12.6 µM (active).

For `COc1cc(OC)c(C2C=C(C(=O)O)Nc3ncnn32)cc1OC` (configuration not stated), the “activity change, positive = activation” value was -0.129%.

In the case of `O=c1[nH]c2cc(Br)ccc2n2cccc12`, the “activity change, positive = activation” value is 22.8%.

Take `O=C(Cn1c(=S)nc2ccccn21)N1CCc2ccccc2C1`: the Potency is 12.6 µM (active).

`COc1ccc(CC(=O)c2ccc(O)cc2O)cc1OC`: the “activity change, positive = activation” value was 19.7%.

In the case of `O=C(Nc1cccc2cccnc12)c1cccc2c(Br)cccc12`, the “activity change, positive = activation” value is 2.49%.

As to `O=C(NC1CCN(Cc2ccccc2)CC1)c1ccc(Cn2c(=O)c3ccccc3n(Cc3cccc(F)c3)c2=O)cc1`, the “activity change, positive = activation” value was 0.0275%.

As for `COc1cccc(C(=O)NNC(=O)c2ccccc2Br)c1`, the “activity change, positive = activation” value was -6.77%.

On to `CC(CC(=O)O)C(=O)c1ccc(Cl)c([N+](=O)[O-])c1` (configuration not stated), for which the “activity change, positive = activation” value was 5.72%.

As to `COc1ccc(-c2noc(COc3ccc(Cl)c(C)c3)n2)cc1`, the “activity change, positive = activation” value was -34.9%.

`O=C(Nc1ccc2c(c1)OCCO2)c1cnccn1`: the Potency was 12.6 µM (active).

`Cc1ccc(Nc2c(-c3ccc(Cl)cc3)nc3sccn23)c(C)c1`: the “activity change, positive = activation” value was -10.5%.

As to `CCOc1ccc(Nc2oc(/C=C/c3ccc(F)cc3)nc2C#N)cc1`, the “activity change, positive = activation” value is -3.75%.

As for `O=C(Nc1cccc(S(=O)(=O)Nc2ccc(Cl)cc2)c1)c1ccc2c(c1)OCCO2`, the “activity change, positive = activation” value is -59.3%.

As to `Cc1ccc(CCNC(=O)c2ccc3c(c2)N(Cc2cc(C)ccc2C)C(=O)c2ccccc2S3=O)cc1` (configuration not stated), the “activity change, positive = activation” value is -9.89%.

With `CCOC(=O)c1ccc(NC(=O)C2CC(=O)NC(=Nc3ccc(C)c(C)c3)S2)cc1` (configuration not stated), the “activity change, positive = activation” value is -9.52%.

For `COc1ccc(CNC(=O)Cc2coc3ccc(C(C)C)cc23)cc1`, the “activity change, positive = activation” value is -4.8%.

With `CCOc1ccccc1NC(=O)CCS(=O)(=O)c1cccc2nsnc12`, the “activity change, positive = activation” value is 7.78%.

Take `CCc1nn(CC(=O)N2CCN(c3cccc(C(F)(F)F)c3)CC2)c(=O)c2cc3occc3n12`: the “activity change, positive = activation” value was 7.08%.

Take `COc1ccc(CNC(=O)c2cc3c(-c4ccccc4F)nn(C)c3s2)c(OC)c1`: the “activity change, positive = activation” value is -4.64%.

On to `CC(C)CC(=O)N/C(N)=N/c1nc2ccccc2s1`, for which the Potency is 11.2 µM (active).

As for `Cc1cc(C)nc(NS(=O)(=O)c2ccc(NC(=O)c3cc(=O)c4ccc(C)c(C)c4o3)cc2)n1`, the “activity change, positive = activation” value is 2.53%.

In the case of `COc1ccccc1-c1nnc(NC(=O)c2ccc3ncsc3c2)o1`, the Potency is 14.1 µM (active).

For the compound `O=C(Cn1nc(C(F)(F)F)c2c1CCCC2)Nc1ccc(Cl)cc1`, the “activity change, positive = activation” value is -4.3%.

On to `Cc1cc(C)cc(OCC(=O)Nc2nc(-c3ccc(F)cc3)ns2)c1`, for which the “activity change, positive = activation” value is 0.535%.

Consider `Cc1ccccc1Nc1nc(N)nc(CSc2ccccc2)n1`, for which the Potency was 14.1 µM (active).

On to `Cc1cccc(NC(=O)CSc2nnc(-c3ccco3)o2)c1`, for which the “activity change, positive = activation” value was 13.2%.

For `O=C(Nc1cccc2ccccc12)c1onc2c1CCCC2`, the “activity change, positive = activation” value is 60%.

For `CC(C)(C)NC(=O)CSc1nc(-c2ccc(F)cc2)cc(C(F)(F)F)n1`, the “activity change, positive = activation” value was 17.7%.

As for `COc1cc(OC)cc(-c2nc3nc(C)c(CCC(=O)Nc4ccccc4)c(C)n3n2)c1`, the “activity change, positive = activation” value is -8.35%.

With `C(=N\n1cnnc1)/c1cccnc1`, the “activity change, positive = activation” value is 3.41%.

In the case of `O=C(Nc1ccc(Br)cc1)c1cc2nc(-c3ccccc3)cc(-c3ccccc3)n2n1`, the “activity change, positive = activation” value is 8.42%.

Take `COc1cc(/C=N\Nc2ccc([N+](=O)[O-])cn2)ccc1OCC(=O)O`: the “activity change, positive = activation” value is 7.65%.

Take `COc1cccc(C(=O)c2sc3nc(-c4ccccc4)cc(C(F)(F)F)c3c2N)c1`: the “activity change, positive = activation” value is -9.67%.

As to `COc1ccc(N2CCN(C(=O)CSc3nc4cc(OC)c(OC)cc4cc3C#N)CC2)cc1`, the “activity change, positive = activation” value is -2.77%.

`CCc1nonc1NC(=O)c1oc2ccc(Cl)cc2c1C`: the “activity change, positive = activation” value was 13.4%.

For `COc1ccc2c(c1)CCc1c(C(=O)Nc3c(C)n(C)n(-c4ccccc4)c3=O)noc1-2`, the “activity change, positive = activation” value was -28%.

As to `CCOc1ccc(-n2c(C)nc3c(cnn3-c3ccc(C)cc3)c2=O)cc1`, the “activity change, positive = activation” value was 8.1%.

On to `CN1C(=O)/C(=C/C=C2\SCCN2C)OC1=S`, for which the Potency was 12.6 µM (active).

As for `Cc1cccc2c1N(CCOc1ccccc1)C(=O)C2=O`, the “activity change, positive = activation” value is -9.26%.

`NS(=O)(=O)c1ccc(NC(=O)C(=O)Nc2ccc3nc4n(c(=O)c3c2)CCCCC4)cc1`: the “activity change, positive = activation” value is 0.304%.

Take `S=C(c1ccc(-c2ccccc2)o1)N1CCCCC1`: the Potency is 12.6 µM (active).

As to `CCOC(=O)c1c(N)nn(C(=O)c2ccccc2)c1-c1ccccc1`, the “activity change, positive = activation” value is -1.78%.
